# The whole screen tested about 69,000 compounds, of which about 8,600 (12%) showed an effect of 50% or more. The entries come from a sample that favours strong results as a whole.
# Tested on: Plasmodium berghei
# Test: Screen against P. berghei liver stage (PbLuc), transformed with Luciferase, at 10uM
# Format: functional, HepG2
# Conditions: tested at 10 uM
row,Structure (SMILES),INHIBITION [%]
1,CNC(=O)C1Cn2ccnc2C2(CCN(Cc3c(C)noc3C)CC2)O1 (stereo unspecified),3.11
2,CCc1noc(C(C)SCCS(C)(=O)=O)n1 (stereo unspecified),64.6
3,COCCN1CCC2(CC1)CC(CC(N)=O)c1ccc(F)cc12 (stereo unspecified),-8.85
4,CO[C@H]1CC[C@H]2[C@H]1OCCN2C(=O)CCOc1ccccc1,14
5,CC(C)c1cc(C(=O)NCC2CCCN(C(C)C)C2)n(C)n1 (stereo unspecified),34.1
6,Cc1nc2cc(O)nn2c(C)c1CCC(=O)N(C)CCC(C)C,-57.5
7,CCOCCN1CCN(c2ccc(C#N)cn2)CC1CC (stereo unspecified),2.91
8,Cn1cc(N2CCC3(CCN(C(=O)c4cccn4C)C3)C2=O)cn1 (stereo unspecified),23.6
9,CNc1nc(C2CCCN(C(=O)CNC(C)=O)C2)nc2c1CN(C)CC2 (stereo unspecified),42.4
10,CS(=O)(=O)N[C@@H]1CN(Cc2ccccc2)C[C@H]1O,22.8
11,COc1ccc2c(c1)OCC(CNC1CCc3nc(C)nn3C1)=C2 (stereo unspecified),85.2
12,O=S(=O)(C1CC1)N1C[C@H](Oc2ccccn2)[C@H]2OCCC[C@H]21,15.4
13,CC1CCCN(C(=O)NCCCn2cncn2)C1 (stereo unspecified),9.45
14,Cc1cnc2n(c1=O)CC(C(=O)Nc1ccon1)CS2 (stereo unspecified),61.5
15,COC(=O)c1cc(OC)c(OC)cc1N(C)S(C)(=O)=O,44.3
16,O=C([C@H]1CCCO1)N1Cc2nccn2CC(COc2cccnc2)C1 (stereo partly specified),-30
17,Cc1cc(N2CCCC2)nc(CNS(=O)(=O)Cc2ccccc2)n1,81
18,O=C(COc1ccc(-n2cccn2)nn1)NC1CCCCC1,-10.6
19,CCc1nc(CN(C)C(=O)CSC)no1,-4.96
20,Cc1ccsc1C(=O)N1CCc2ncnc(NC(C)C)c2CC1,19.4
21,CCc1ccc(CN(Cc2ccco2)C(C)C(C)C)nc1 (stereo unspecified),60.7
22,O=C(CCCn1cncn1)NC1(c2ccccc2)CCC1,-21.5

row,Structure (SMILES),INHIBITION [%]
1,NC(=O)COc1cccc(Cn2cccn2)c1,-24.9
2,CCN(C)c1ncnc2c1CCN(C(=O)c1cccn1C)CC2,52
3,COc1cc(CN(C)C(=O)Nc2cc(C)on2)ccc1SC,40.1
4,CCc1nc(CN2CCOC(CNc3cccnn3)C2)cs1 (stereo unspecified),41.5
5,Cn1ncc(Cl)c1C(=O)NCCN1CCC(O)(c2ccc(F)cc2)CC1,6.3
6,CCCN1CC[C@@H]2OC[C@H](C(=O)Nc3cccnc3)C[C@@H]2C1,59.9
7,N#Cc1ccc(NCC(=O)Nc2ncn(Cc3cccnc3)n2)cc1,72.3
8,Cc1ccc(CN2CC(C(=O)NCC3CC3)C3(CCOCC3)C2)s1 (stereo unspecified),-18.5
9,CCCn1cc(S(=O)(=O)N[C@H]2CN(C(C)=O)C[C@@H]2C2CC2)cn1,24.2
10,Cc1ccccc1OCCC(=O)N1CCC(c2nncn2C)CC1,-4.94
11,CC(C)CC(=O)N1CCCC1c1nccnc1Nc1ncccn1 (stereo unspecified),32.3
12,Cc1cc2c(N)nc(=O)n(CC(=O)Nc3cccc(Cl)c3)c2s1,76.9
13,Cc1cccc(C2(CNC(=O)CCNS(C)(=O)=O)CCCC2)c1,67.5
14,CCc1nc(CC(=O)NCC(Cc2ccc(F)cc2)C(N)=O)cs1 (stereo unspecified),48.2
15,CN1CCC(Oc2ccc(NC(=O)c3ccccc3)cc2)CC1,21.7
16,Cn1cc(S(=O)(=O)NCc2ccc(F)cc2)cn1,24.175
17,CC(C)C(NC(=O)C1CCCC1)c1cc(O)nc(-c2cccnc2)n1 (stereo unspecified),28.925
18,CNC(=O)C1CN(c2ccc(F)cc2)CCN1 (stereo unspecified),41.5
19,COc1c(CNCc2ccc(C(=O)N(C)C(C)C)cc2)c(C)nn1C,88.5
20,COc1coc(CN2CCCC(CCc3ccc(F)c(F)c3)C2)cc1=O (stereo unspecified),63.6
21,FC(F)Oc1ccccc1CN1CCCC(c2nccn2CC2CC2)C1 (stereo unspecified),74.5
22,COc1ccc(Br)cc1SCCS(C)(=O)=O,29

row,Structure (SMILES),INHIBITION [%]
1,Cc1nc(C)n(CCNC(=O)C2(C)CC(c3ccccc3)=NO2)n1 (stereo unspecified),23
2,O=C1NC2(CCCN(C(=O)CCn3cncn3)C2)Oc2ccccc21 (stereo unspecified),-5.279
3,O=C1CC(c2ccc(Cl)c(Cl)c2)c2c(n3ccsc3nc2=O)N1 (stereo unspecified),36.2
4,COCc1n[nH]c2c1CN(C(=O)c1ccncc1)C2,21.6
5,O=C(O)c1ccccc1CN1CCC(c2ccnc3ccnn23)CC1,-9.32
6,CCCNC(=O)COc1cccc(-c2nc(C(C)C)no2)c1,31.3
7,Cc1ccc(-c2nc3c([nH]2)CCNC3C(=O)O)c2cccnc12 (stereo unspecified),-6.83
8,CCn1cc2c(n1)C(COCC1CC1)CN(C(=O)c1ccco1)C2 (stereo unspecified),-78.9
9,Cc1ccn2c(=O)cc(CSCC(=O)Nc3nnc(C(C)C)s3)nc2c1,52.5
10,CC(C)n1ncc2c1NC(=O)CC21C(=O)Nc2c(Cl)ccc(Cl)c21 (stereo unspecified),73.6
11,CCc1cnc(CNC(=O)NCCCO)s1,-25.6
12,c1snnc1CN1C[C@H]2CCC[C@@H](CN3CCOCC3)[C@H]2C1,-41.8
13,CCOCCC(=O)Nc1cccc(Cl)c1C(N)=O,-39.2
14,Cn1nccc1C(=O)N1Cc2ccccc2OC2(CCOCC2)C1,29.2
15,CCCn1ncc(CN(Cc2cccnc2)Cc2cccs2)c1C,-4.87
16,O=C(c1cccnc1)N1CCn2cc(CN3CCCC3)nc2C1,31.1
17,CCc1c(C)n(CC(C)=O)c2nc3ccccc3n2c1=O,4.66
18,Cc1nc(CN2CCN(c3cc(CCN)ncn3)CC2)cs1,17.2
19,CCN1C[C@H]2CCN(c3ncccn3)CC[C@H]2S1(=O)=O,-41.6
20,Cn1c(C2CC2)nc2c1CCN(CC(=O)NC1CCCCNC1=O)C2 (stereo unspecified),52
21,Cc1cc(C(=O)N2Cc3ccccc3OC3(CCOCC3)C2)nc(N)n1,52.9
22,CC1=N[C@@]2(CC[C@@H]3CN(Cc4ccccc4C)C[C@@H]32)C(=O)N1CC1CC1,28.4

row,Structure (SMILES),INHIBITION [%]
1,O=C1CCCN1Cc1nnc2n1CCN(Cc1ccccn1)CC2,-30.7
2,COc1ccc(CC2(CO)CCN(c3cc(N)ncn3)CC2)cc1,26.8
3,CN(Cc1ccco1)C1COC2(CCN(Cc3nccs3)CC2)C1 (stereo unspecified),28.3
4,Cc1nc(CN2CCc3ncnc(-c4ccncc4)c3CC2)cs1,27.6
5,CCCn1cc(Cl)c(C(=O)N2C[C@@H](O)[C@H](Oc3ccccc3)C2)n1,-10.55
6,N[C@H]1CN(C(=O)c2ccccc2Oc2ccccc2)C[C@@H]1C1CC1,31.2
7,NC(=O)CSCC(=O)NC1(c2cccc(Br)c2)CC1,8.99
8,c1cnn(CC2CN(CC3CCCCC3)CCO2)c1 (stereo unspecified),-71.2
9,O=C(Nc1cc(F)ccc1OCC1CCCO1)N1CCCC1 (stereo unspecified),17.8
10,O=C(CSc1nncs1)N1CCN(Cc2ccc(Cl)s2)CC1,2.37
11,CC[C@H](C)[C@H](N)C(=O)N1CC(=O)c2sc(NCc3ccccc3)nc2C1,61.9
12,CC(=O)Nc1cccc2c1ccn2CC(=O)NC(C)C,22
13,Cc1cc(NC(=O)NCCC(=O)N2CCCc3ccccc32)no1,16.1
14,CCc1cnc(CN(C)C2CCN(CCNS(=O)(=O)CC)C2)o1 (stereo unspecified),-42
15,CCOC(=O)N1CCN(c2nc(NCCO)c3ccccc3n2)CC1,6.54
16,OC1(CN2CCCC2)CCCN(c2ncnc3[nH]cnc23)C1 (stereo unspecified),13.9
17,Cc1nc(C(=O)N2CCOC(Cc3ccc(F)cc3)C2)co1 (stereo unspecified),-23.4
18,Cc1[nH]ncc1CCCNC(=O)Nc1ccc2c(c1)OC1(CCCC1)O2,70.3
19,CC(Cn1cccn1)NCc1csc2c1CCCC2 (stereo unspecified),46.6
20,O=C(C1CCCC1)N1CC2(CCCN(C3COC3)C2)Cc2ccccc21 (stereo unspecified),-0.621
21,O=C(CC1CC1)N[C@@H]1CN(C(=O)c2cccs2)C[C@@H]2CCCO[C@@H]21,53.9
22,Cc1cccc(N2CCC3(CCCN(C(=O)c4cccnc4)C3)CC2)n1,-1.26

row,Structure (SMILES),INHIBITION [%]
1,CC(C)SCc1cccc(NC2CCN(C)C2=O)c1 (stereo unspecified),-13.9
2,CN(C)C(=O)c1n[nH]c2c1CN(CC1CCCCC1)C2,25.6
3,Cc1[nH]ccc1C(=O)NC1CCC(N2C(=O)CCC2=O)CC1 (stereo unspecified),-86.5
4,COCC(=O)N1CCC2(CCN(Cc3ccc(C)cc3)CC2)CC1,10.5
5,Cc1nnc2n1CCN(C(=O)c1cc3cc(F)ccc3[nH]1)C2,14.1
6,CC(=O)N1CCOC(c2cncc(CCC(N)=O)n2)C1 (stereo unspecified),10.9
7,Cc1ccc(NCc2nc3n(n2)CCCCC3)c(C)c1,2.69
8,COCCNC(=O)[C@H]1CC[C@@H]2[C@@H](CCN2c2ncc(F)cn2)O1,0.734
9,CN1CCNC(Cc2ccc(-c3ccccc3)cc2)C1=O (stereo unspecified),23.2
10,Cc1nc(C)n(CC2CCCN2CC(=O)Nc2ccncc2)n1 (stereo unspecified),25.4
11,CCCc1cnc(C)nc1N1CCC(Cc2ccc(CO)cc2)C1 (stereo unspecified),75
12,c1csc(-c2noc(CNCCn3cccn3)n2)c1,18.2
13,CSCC[C@H](N)C(=O)NCc1cc2n(n1)CCCN(C(=O)N(C)C)C2,3.19
14,c1ncn(CC2CN(Cc3nc(C4CC4)no3)CCO2)n1 (stereo unspecified),-7.31
15,Clc1ccccc1Cc1noc(CN2CCCC(CN3CCCC3)C2)n1 (stereo unspecified),42.8
16,CCN(C1CCN(Cc2ncc(C(C)(C)C)o2)CC1)S(C)(=O)=O,50.8
17,CCCN1CCN(C(=O)c2ccn(COc3ccc(F)cc3)n2)CC1,2.69
18,COc1ncc(-c2cc(NCCN(C)C)nc3[nH]ccc23)c(OC)n1,49
